The whole screen tested about 16,000 compounds, of which about 250 (1.6%) were called active. The entries come from a sample that favours actives as a whole. Values without a mark were called inactive.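 Rule for the calls: active = inhibition above the average over every tested compound plus 3 SD (cut at about 40% in these data); inactive = the rest.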
Each molecule was assayed on Hepatitis C virus NS3 helicase (assay: HCV NS3 helicase inhibitors, primary screen, biochemical, fluorescence polarization, ChemBridge library (AID 687043)). Details: NS3h Cy5-dT15 DNA binding, at 100 µM, active compounds read high.
In the case of `CCOc1cc(C=C2C(=O)NC(=O)NC2=O)cc(Br)c1OCCOc1ccccc1C`, the inhibition is reported as 51.3% (active).
In the case of `COc1cc(C)cc2oc(=O)c3c(c12)CCC3`, the inhibition is reported as -2.5%.
With `Cc1ccccc1CN1CCN(C(=O)COc2ccc(Cl)cc2)CC1` the inhibition was 8.5%.
With `Nc1ccc(Cc2ccc(N)c(Cl)c2)cc1Cl` the inhibition was 7.3%.
`COc1cccc(CN2CCN(Cc3ccccc3OC)CC2)c1` was tested, and the inhibition was -10.1%.

From PubChem BioAssay AID687043 (Milwaukee Institute for Drug Discovery, 2013)
